The source of these data is ChEMBL document CHEMBL3988442, “University of Dundee, Small-Polar-MMV Screening Library” (2021).

Parameters in all cases: scale not given: direction of the effect not stated beside the values
For assay [1], the target named is Protein translocase subunit SecA (Escherichia coli (strain K12)) (UniProt P10408). Put plainly: Assay to Identify E. coli SecA ATPase Inhibitors. It is filed as functional. To be noted: 30 µM.
For assay [2], the target named is T1, Ubiquitin-activating enzyme e1, putative (Leishmania donovani (strain BPK282A1)) (UniProt E9BSI1).
T1 sequence (whole entry): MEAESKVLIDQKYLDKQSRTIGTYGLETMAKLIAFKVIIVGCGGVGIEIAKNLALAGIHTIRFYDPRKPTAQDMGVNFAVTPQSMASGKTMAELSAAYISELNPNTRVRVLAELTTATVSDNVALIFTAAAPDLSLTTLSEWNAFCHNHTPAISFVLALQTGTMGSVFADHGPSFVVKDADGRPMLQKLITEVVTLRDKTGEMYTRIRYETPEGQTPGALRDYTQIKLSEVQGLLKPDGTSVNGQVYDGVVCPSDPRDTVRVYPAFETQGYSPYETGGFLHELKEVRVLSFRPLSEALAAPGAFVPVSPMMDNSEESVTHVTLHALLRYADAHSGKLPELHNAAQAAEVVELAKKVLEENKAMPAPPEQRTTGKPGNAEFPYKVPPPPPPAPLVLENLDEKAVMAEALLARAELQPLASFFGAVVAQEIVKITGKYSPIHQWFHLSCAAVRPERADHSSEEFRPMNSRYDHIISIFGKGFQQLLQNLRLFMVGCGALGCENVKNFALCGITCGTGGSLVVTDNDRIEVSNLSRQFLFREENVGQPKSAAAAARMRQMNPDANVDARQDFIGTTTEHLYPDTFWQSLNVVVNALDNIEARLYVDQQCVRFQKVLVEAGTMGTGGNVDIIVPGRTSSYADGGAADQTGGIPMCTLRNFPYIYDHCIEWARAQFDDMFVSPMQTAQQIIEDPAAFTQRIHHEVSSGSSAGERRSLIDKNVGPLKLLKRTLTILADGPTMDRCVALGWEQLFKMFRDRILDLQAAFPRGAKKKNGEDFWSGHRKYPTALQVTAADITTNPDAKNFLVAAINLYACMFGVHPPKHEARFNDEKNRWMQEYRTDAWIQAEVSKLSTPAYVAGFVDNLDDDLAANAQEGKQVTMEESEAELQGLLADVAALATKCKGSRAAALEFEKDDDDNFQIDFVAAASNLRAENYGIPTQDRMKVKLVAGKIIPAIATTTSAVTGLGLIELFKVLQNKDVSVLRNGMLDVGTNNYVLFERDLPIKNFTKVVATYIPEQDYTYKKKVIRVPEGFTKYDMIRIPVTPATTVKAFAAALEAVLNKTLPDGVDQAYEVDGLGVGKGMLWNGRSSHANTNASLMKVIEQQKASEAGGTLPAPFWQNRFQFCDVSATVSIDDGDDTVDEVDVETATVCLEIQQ
Put plainly: Leishmania donovani Ubiquitin Activating Enzyme (LdE1). Format: functional. The settings on record: 30 µM.

For assay [3], the target named is AMP-activated protein kinase, AMPK (Homo sapiens) (UniProt P54646+O43741+P54619+Q9UGJ0+Q9Y478+Q13131+Q9UGI9). As to the kind of experiment: AMP-dependent Kinase enzyme assay. An in vitro enzyme assay that detects ADP turnover that is directly proportional to AMPK activity. This uses naive AMPK that is activated during the assay with MK-8722. The settings on record: 30 µM. It is filed as functional.

Assay [4] addresses Sialic acid-binding Ig-like lectin 9 (Homo sapiens) (UniProt Q9Y336). Put plainly: Hs-Siglec9 ALPHAscreen SOP 20170721. To be noted: 10 µM.
A further assay concerns Trypanosoma cruzi. Put plainly: Trypanosoma cruzi phosphomannomutase and mannose-1-phosphate guanylyltransferase assay. It is filed as functional. The settings on record: 10 µM.
For assay [5], the target named is T2, Arginase-2, mitochondrial (Homo sapiens) (UniProt P78540).
T2 sequence (whole entry): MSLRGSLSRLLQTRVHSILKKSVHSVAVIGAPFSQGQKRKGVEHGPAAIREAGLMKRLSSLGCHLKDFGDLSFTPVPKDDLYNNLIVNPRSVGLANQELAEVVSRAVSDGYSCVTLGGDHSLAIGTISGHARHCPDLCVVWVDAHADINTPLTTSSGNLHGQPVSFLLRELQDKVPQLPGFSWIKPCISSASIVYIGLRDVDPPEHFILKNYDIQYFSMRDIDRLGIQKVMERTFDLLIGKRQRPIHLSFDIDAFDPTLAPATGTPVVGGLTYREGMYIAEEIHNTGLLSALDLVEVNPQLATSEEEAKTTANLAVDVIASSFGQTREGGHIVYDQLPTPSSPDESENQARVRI
As to the kind of experiment: in vitro enzyme assay to detect the production of urea directly proportional to the activity of Arginase II. Note: in the data most compounds retested in dose-response had high values. The settings on record: 33.3 µM. Format: functional.

The target in assay [6] is T3, Proteasome subunit beta (Trypanosoma cruzi) (UniProt O96673).
T3 sequence (whole entry): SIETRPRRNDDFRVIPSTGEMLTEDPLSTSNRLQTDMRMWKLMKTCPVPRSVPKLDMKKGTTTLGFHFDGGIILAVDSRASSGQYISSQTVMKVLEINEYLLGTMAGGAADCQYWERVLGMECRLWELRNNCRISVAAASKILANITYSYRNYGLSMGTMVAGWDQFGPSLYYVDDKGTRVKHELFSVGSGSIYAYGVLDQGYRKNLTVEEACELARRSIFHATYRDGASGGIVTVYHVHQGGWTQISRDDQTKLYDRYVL
As to the kind of experiment: Trypanosoma cruzi proteasome chymotrypsin-like activity (TcProtChymo) assay. Note: in the data most compounds retested in dose-response had high values. Format: functional. The settings on record: 9.37 µM.

The species entered for another assay is Homo sapiens. Put plainly: To identify inhibition of the IFN signalling (Jak-Stat) pathway via expression of an eGFP reporter gene under the control of an IFN-stimulated response element (ISRE) containing MxA promoter. Format: functional. The settings on record: 30 µM.
Assay [7] has as its target T4, Tyrosyl-tRNA synthetase, putative (Trypanosoma cruzi (strain CL Brener)) (UniProt Q4DSP6).
T4 sequence (whole entry): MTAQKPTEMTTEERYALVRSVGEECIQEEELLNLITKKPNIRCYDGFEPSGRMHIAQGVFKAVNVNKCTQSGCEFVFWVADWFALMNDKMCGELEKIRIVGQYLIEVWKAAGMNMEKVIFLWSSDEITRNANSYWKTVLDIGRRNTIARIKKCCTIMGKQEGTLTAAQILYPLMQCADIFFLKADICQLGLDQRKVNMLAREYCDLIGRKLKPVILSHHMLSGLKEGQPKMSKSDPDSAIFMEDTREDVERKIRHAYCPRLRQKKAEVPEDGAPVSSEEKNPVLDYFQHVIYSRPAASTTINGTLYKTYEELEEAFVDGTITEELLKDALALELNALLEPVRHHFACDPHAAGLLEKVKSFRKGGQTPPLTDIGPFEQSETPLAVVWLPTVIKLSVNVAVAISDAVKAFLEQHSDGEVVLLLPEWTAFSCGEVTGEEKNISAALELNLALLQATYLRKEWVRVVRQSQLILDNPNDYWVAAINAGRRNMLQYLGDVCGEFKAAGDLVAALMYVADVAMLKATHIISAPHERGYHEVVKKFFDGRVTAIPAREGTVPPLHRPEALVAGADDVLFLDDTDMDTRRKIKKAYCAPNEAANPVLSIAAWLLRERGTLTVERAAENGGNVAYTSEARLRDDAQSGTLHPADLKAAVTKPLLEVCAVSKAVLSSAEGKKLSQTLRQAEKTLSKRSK
As to the kind of experiment: Trypanosoma cruzi tyrosyl tRNA synthetase (TcYRS) _High Tyrosine SOP. Note: in the data most compounds retested in dose-response had high values. To be noted: 30 µM. Format: functional.

Assay [8] addresses T4, Tyrosyl-tRNA synthetase, putative (Trypanosoma cruzi (strain CL Brener)). Put plainly: Trypanosoma cruzi tyrosyl tRNA synthetase (TcYRS) SOP. It is filed as functional. To be noted: 30 µM.
The target of assay [9] is Chromo domain-containing protein 1 (Saccharomyces cerevisiae (strain ATCC 204508 / S288c) (Baker's yeast)) (UniProt P32657). As to the kind of experiment: ScCHD-1 Enzyme Inhibition Assay. Note: in the data most compounds retested in dose-response had high values. It is filed as functional. The settings on record: 30 µM.
Sequence of Chromo domain-containing protein 1 (Saccharomyces cerevisiae (strain ATCC 204508 / S288c) (Baker's yeast)) (P32657 whole entry, the tested form may be a part): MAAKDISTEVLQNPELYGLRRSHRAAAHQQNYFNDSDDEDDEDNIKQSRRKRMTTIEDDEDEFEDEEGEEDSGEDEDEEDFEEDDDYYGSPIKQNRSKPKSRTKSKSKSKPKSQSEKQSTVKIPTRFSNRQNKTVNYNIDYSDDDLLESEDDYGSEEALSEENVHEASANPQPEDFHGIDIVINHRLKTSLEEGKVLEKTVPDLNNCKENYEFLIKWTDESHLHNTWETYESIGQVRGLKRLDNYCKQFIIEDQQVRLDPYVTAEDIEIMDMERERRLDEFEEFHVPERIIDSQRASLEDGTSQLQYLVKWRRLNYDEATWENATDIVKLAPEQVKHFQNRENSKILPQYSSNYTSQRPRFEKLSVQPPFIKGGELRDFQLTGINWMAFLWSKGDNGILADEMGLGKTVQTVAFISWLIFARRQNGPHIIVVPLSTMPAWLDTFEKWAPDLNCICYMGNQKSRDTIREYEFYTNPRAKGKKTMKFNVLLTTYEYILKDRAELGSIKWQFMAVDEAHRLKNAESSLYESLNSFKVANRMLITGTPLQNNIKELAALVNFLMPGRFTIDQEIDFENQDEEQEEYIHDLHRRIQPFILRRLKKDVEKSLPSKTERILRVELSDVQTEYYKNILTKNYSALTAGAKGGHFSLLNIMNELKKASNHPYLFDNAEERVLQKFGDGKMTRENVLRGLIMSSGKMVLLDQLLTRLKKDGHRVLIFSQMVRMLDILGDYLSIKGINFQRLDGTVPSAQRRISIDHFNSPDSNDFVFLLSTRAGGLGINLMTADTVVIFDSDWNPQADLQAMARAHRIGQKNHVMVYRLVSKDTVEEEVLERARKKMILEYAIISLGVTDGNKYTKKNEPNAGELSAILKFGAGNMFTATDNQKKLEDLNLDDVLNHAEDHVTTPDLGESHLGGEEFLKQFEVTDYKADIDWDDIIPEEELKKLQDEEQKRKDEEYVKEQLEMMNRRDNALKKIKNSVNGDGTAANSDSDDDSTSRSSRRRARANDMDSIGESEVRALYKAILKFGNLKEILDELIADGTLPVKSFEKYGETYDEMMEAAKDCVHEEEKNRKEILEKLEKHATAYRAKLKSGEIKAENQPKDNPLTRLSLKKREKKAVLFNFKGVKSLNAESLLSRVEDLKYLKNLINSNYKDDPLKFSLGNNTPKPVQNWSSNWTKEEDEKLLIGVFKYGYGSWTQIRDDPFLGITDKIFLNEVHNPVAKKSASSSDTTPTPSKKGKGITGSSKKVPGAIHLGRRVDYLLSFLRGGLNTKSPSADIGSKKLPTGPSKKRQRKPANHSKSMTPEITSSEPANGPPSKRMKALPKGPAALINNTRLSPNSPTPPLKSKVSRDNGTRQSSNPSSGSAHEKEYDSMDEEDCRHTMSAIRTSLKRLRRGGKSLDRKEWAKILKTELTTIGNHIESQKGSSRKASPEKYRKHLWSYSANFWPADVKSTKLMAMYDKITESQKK

For some of these results: Potency and affinity values are given separately.

Sequence of Protein translocase subunit SecA (Escherichia coli (strain K12)) (P10408 whole entry): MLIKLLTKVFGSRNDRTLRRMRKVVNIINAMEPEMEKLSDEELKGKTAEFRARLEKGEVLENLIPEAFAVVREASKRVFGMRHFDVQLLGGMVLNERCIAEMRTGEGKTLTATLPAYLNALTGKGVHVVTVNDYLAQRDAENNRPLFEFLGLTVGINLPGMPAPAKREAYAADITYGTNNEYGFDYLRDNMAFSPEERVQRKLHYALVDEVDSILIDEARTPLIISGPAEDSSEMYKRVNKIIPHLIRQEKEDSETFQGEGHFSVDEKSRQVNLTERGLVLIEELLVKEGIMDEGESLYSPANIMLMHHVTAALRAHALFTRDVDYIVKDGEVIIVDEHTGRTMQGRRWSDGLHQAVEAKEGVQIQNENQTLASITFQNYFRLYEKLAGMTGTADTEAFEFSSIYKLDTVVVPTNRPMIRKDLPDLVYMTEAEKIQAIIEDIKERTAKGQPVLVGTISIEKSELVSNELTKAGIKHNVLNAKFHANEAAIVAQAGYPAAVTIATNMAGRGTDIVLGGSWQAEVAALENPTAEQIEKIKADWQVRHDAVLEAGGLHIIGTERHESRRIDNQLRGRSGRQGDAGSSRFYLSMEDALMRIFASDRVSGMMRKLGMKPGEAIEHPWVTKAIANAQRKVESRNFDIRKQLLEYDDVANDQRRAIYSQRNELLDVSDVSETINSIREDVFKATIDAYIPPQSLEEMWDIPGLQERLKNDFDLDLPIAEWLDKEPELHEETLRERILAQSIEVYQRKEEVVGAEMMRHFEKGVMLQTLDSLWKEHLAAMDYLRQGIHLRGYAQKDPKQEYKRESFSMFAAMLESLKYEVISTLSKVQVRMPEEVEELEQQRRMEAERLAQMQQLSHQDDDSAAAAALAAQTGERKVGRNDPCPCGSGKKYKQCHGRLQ
Sequence of Sialic acid-binding Ig-like lectin 9 (Homo sapiens) (Q9Y336 whole entry): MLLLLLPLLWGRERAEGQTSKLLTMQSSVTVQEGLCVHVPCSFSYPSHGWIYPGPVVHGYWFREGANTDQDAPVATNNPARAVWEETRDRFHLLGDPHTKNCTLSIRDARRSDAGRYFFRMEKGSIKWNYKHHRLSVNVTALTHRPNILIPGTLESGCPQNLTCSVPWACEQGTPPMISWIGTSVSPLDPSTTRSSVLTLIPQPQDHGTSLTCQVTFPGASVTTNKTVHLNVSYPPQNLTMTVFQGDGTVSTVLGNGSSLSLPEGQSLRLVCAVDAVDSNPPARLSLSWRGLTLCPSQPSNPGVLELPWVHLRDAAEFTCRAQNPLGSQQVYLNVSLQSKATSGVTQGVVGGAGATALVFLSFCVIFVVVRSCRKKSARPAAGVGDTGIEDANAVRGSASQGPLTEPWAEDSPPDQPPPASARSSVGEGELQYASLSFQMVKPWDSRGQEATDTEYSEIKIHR

Regarding `Cc1ncc(CNC(=O)N(C)C2CCN(c3ccccc3)C2=O)s1` (stereo not drawn), the Percent Effect in [1] is -4.68%; in [2] it was 5.26%; in assay [3] it was 1.78%; in [4], -2.39%; with Trypanosoma cruzi, -4.51%; in assay [5] it was 3.45%. Moreover, the Percent Effect in assay [6] is 4.51%; in the assay filed under Homo sapiens, 15.1%; in assay [7], 2.45%; in assay [8], 0%; in [9], -3.16%.
In the case of `CC(NC(=O)N1CCCN(Cc2cccs2)CC1)c1cccnc1` (stereo not drawn), the Percent Effect in assay [1] was -0.761%; in assay [2], 18.4%; in assay [3] it was -1.54%; in assay [4], -0.0672%; in the assay on Trypanosoma cruzi, 5.64%; in assay [5] it was 10.3%. Further, the Percent Effect in assay [6] is 8.02%; in the assay filed under Homo sapiens, -11.5%; in assay [7] it was 5.39%; in assay [8], 21.9%; in assay [9] it was -12%.
As to `Clc1ccc(-n2cc(CNC3CCc4ncnn4C3)cn2)cc1` (stereo not drawn), the Percent Effect in assay [1] is -0.3%; in [2] it was 1.27%; in assay [3], 7.38%; in assay [4], 3.29%; in the assay on Trypanosoma cruzi it was -2.36%; in assay [5] it was 1.5%. For the same molecule, the Percent Effect in [6] was 10.6%; in the assay filed under Homo sapiens it was 7.5%; in [7], 2.08%; in assay [8], 10.1%; in assay [9], -1.43%.
Regarding `CC(C)c1ncc2c(n1)CN(Cc1nc(-c3ccoc3)no1)CC2`, the Percent Effect in assay [1] was -2.65%; in assay [2], 10.8%; in [3], -16.9%; in assay [4], 5.18%; with Trypanosoma cruzi, 0.0929%; in assay [5], -0.185%. The Percent Effect in assay [6] stood at 6.46%; in the assay listed under Homo sapiens it was 12.5%; in assay [7] it was 9.9%; in assay [8] it was 3.66%; in assay [9] it was 11.7%.
On to `CC(C)C(C(=O)N1CCC(N(C)c2cccnn2)CC1)n1cncn1` (stereo not drawn), for which the Percent Effect is -2.45% in assay [1]; 0% in assay [2]; -10.6% in assay [3]; 4.35% in assay [4]; -3.49% with Trypanosoma cruzi; 4.01% in assay [5]. Moreover, the Percent Effect is 9.01% in [6]; 11.7% in the assay listed under Homo sapiens; -0.493% in assay [7]; 1.24% in assay [8]; 6.08% in [9].
As for `O=C(NCCOc1ncc(Cl)cc1Cl)c1ccncc1F`, the Percent Effect is -4.54% in assay [1]; 2.7% in [2]; 2.46% in assay [3]; -3.73% in assay [4]; 5.08% in the assay on Trypanosoma cruzi; -2.08% in assay [5]. For the same molecule, the Percent Effect in assay [6] is 17.8%; in the assay listed under Homo sapiens, 8.71%; in assay [7], 5.94%; in assay [8] it was 8.54%; in assay [9] it was -7.35%.
With `Cc1ccc(C(NC(=O)[C@H]2CC[C@@H](O)CC2)c2cccnc2)cc1C` (stereo partly drawn), the Percent Effect was -7.06% in assay [1]; 5.33% in [2]; 2.02% in assay [3]; 2.58% in assay [4]; -1.07% in the assay with Trypanosoma cruzi; 4.17% in [5]. The Percent Effect in [6] was 8.2%; in the assay listed under Homo sapiens it was -9.12%; in assay [7] it was 0.546%; in [8], 8.64%; in assay [9], -6.38%.
Turning to `O=C(c1ccc(O)cc1)N1CCN(C(=O)c2ccc3c(c2)COC3)CC1`, the Percent Effect in [1] was -4.15%; in [2], 10.1%; in [3] it was -4.98%; in assay [4], 13.3%; in the assay with Trypanosoma cruzi, -1.98%; in [5] it was -2.66%. Further, the Percent Effect in [6] is 4.01%; in the assay filed under Homo sapiens, -19.9%; in assay [7], 4.43%; in [8] it was 8.86%; in assay [9] it was -6.29%.
